Data as given in PubChem BioAssay AID720551 (National Center for Advancing Translational Sciences (NCATS), 2013).
In all, about 340,000 compounds went through this assay and about 1,300 (0.38%) were called active.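 How the source made its calls: active means maximum activity change below -70%; inconclusive means maximum activity change between -70% and -50%; inactive means maximum activity change above -50%.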 What follows is part of a selection rich in actives, with near analogues and random picks from the rest.
On the % scale 0 is the no-effect control and ±100 the full control effect.

The molecules below were run against Voltage-gated inwardly rectifying potassium channel KCNH2 (Homo sapiens) (UniProt Q12809) (assay: qHTS for Inhibitors of KCHN2 3.1: Wildtype qHTS). Details: U2OS, BacMam KCNH2, thallium flux FluxOr; at 1.84 µM; stronger effect = lower value.
Sequence of Voltage-gated inwardly rectifying potassium channel KCNH2 (Homo sapiens) (Q12809 whole entry, looked up): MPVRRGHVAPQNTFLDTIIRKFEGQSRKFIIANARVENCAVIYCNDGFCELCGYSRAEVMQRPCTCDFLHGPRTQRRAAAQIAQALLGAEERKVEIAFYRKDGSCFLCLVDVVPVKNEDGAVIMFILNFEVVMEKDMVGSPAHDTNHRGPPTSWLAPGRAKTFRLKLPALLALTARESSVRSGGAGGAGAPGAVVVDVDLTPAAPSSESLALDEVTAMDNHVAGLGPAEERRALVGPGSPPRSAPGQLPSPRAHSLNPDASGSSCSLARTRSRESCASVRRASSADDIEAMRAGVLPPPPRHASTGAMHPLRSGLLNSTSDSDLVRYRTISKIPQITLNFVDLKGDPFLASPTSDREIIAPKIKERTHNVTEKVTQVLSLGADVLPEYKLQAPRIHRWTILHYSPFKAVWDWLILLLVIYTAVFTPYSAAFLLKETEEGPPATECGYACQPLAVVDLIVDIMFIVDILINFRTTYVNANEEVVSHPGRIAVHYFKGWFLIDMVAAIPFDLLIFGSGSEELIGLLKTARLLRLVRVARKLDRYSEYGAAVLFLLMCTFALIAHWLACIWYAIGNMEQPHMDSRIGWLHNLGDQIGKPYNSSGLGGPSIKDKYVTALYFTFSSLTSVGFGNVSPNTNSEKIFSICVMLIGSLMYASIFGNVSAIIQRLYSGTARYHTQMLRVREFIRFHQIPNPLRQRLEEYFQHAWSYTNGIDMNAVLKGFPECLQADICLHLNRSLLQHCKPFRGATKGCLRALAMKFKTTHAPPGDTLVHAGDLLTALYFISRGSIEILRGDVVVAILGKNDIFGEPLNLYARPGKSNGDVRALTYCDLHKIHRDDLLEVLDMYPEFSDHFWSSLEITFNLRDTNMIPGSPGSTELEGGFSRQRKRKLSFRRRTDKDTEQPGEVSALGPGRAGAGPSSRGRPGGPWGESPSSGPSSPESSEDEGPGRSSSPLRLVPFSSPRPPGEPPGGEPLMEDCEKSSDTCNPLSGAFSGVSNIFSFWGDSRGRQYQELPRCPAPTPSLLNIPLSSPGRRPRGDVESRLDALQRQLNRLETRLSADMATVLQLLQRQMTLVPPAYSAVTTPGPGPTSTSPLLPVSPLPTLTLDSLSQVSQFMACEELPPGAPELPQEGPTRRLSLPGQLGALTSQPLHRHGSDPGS
In short: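 U2OS cells were transduced with wild-type KCNH2 virus (2.03 x 10^8 / mL) for 4 h at room temperature, then cultured overnight at 37 C. Thallium flux was read with FluxOr dye. Rate constants were normalized to DMSO controls.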
`COc1ccc(CCNC(=O)CCc2cn(C)c3ccccc23)c(OC)c1` was tested, and the activity change was 6.58% (inactive).
With `Cc1cccc(C(=O)NC2CCN(CC(=O)Nc3cccc(Cl)c3)CC2)c1` the activity change was 47.4% (inactive).
With `COc1cccc(NC(=O)CN2CCN(CC(=O)Nc3ccccc3Cl)CC2)c1` the activity change was 19.7% (inactive).
`CSc1ncc(C(=O)Nc2ccc(C)cc2C)c(C)n1` was tested, and the activity change was -213% (active).
For `Cc1ccc(S(=O)(=O)N(C)C)cc1NC(=O)/C=C/c1cccs1`, the activity change was -0.908% (inactive).
`O=S(=O)([N-]c1nc2ccccc2nc1-[n+]1ccc(Cc2ccccc2)cc1)c1ccc(Br)s1` was tested, and the activity change was 8.23% (inactive).
In the case of `CSc1ncnc2c1ncn2CCCNCC(C)c1ccccc1` (stereo not drawn), the activity change is reported as -15.1% (inactive).
`O=C(OCc1ccccc1)N1CCC2CC1c1cc(N3CCN(S(=O)(=O)c4cc(Cl)cc(Cl)c4)CC3)ccc12` (stereo not drawn) was tested, and the activity change was 3.43% (inactive).
In the case of `CN(C)C(CNC(=O)c1cccc(S(=O)(=O)N2CCc3ccccc3C2)c1)c1ccccc1` (stereo not drawn), the activity change is reported as 19.3% (inactive).
In the case of `O=C1c2ccccc2C(O)N1Cc1ccccc1Cl` (stereo not drawn), the activity change is reported as 23.3% (inactive).
With `CCOC(=O)C1CCCN(Cc2nc(N)nc(Nc3ccc(C)cc3)n2)C1` (stereo not drawn) the activity change was 27.8% (inactive).
In the case of `COCCCNc1nc2c(-c3cccc(C(F)(F)F)c3)nnn2c2ccccc12`, the activity change is reported as -4.14% (inactive).
With `CCCCN1C(N)=NC[C@@H]1Cc1ccccc1` the activity change was -3.39% (inactive).
`C[C@H](CO)N1C[C@H](C)[C@@H](CN(C)S(=O)(=O)c2ccc(F)cc2)OCc2cnnn2CCCC1=O` was tested, and the activity change was -1.39% (inactive).
For `O=C(Nc1cccn(Cc2ccccc2Cl)c1=O)NC1CCCCC1`, the activity change was -11.4% (inactive).
With `COc1ccccc1C(=O)NCc1nnc(SC(C)C(=O)Nc2nccs2)n1C` (stereo not drawn) the activity change was -5.03% (inactive).
For `Cc1ccc(S(=O)(=O)N2C[C@H]3C(=O)C[C@@H](c4cccc5ccccc45)N(S(=O)(=O)c4ccc(C)cc4)[C@H]3C[C@H]2c2ccc(Cl)cc2)cc1`, the activity change was 5.59% (inactive).
For `CCCn1nnc(NC(=O)COc2ccc(CC)cc2)n1`, the activity change was 4.88% (inactive).
In the case of `O=S(=O)(NCCCN1CCOCC1)c1ccc(F)c(Cl)c1`, the activity change is reported as 4.11% (inactive).
`COc1cccc(OC)c1C(=O)Nc1c(C(=O)N2CCN(c3ccccn3)CC2)oc2ccccc12` was tested, and the activity change was 3.21% (inactive).
In the case of `COc1ccc(-c2ccc3[nH]c4c(c3c2)CCN2C[C@H]3[C@H](C)ON(C)[C@H]3C[C@@H]42)cc1`, the activity change is reported as -1.03% (inactive).
With `CCOC(=O)C1CCN(C(=O)Nc2cccc(OC)c2)CC1` the activity change was -8.37% (inactive).
`COc1ccc(C(CNC(=O)CSc2ccccc2)N2CCOCC2)cc1` (stereo not drawn) was tested, and the activity change was -6.03% (inactive).
For `C[C@H]1CCC(=O)N([C@H](CSc2ccccc2)Cc2ccccc2)CC1`, the activity change was 9.67% (inactive).
For `CC1(C)Cc2cccc(OCC(=O)N3CCN(c4ccc([N+](=O)[O-])cc4)CC3)c2O1`, the activity change was -90.2% (active).
`COCCCNc1nc2c(-c3cccc(C)c3)nnn2c2ccc(Cl)cc12` was tested, and the activity change was -86% (active).
In the case of `Cc1ccc(C(C)C)cc1OCC(=O)Nc1ccccc1N1CCCC1`, the activity change is reported as -18.3% (inactive).
With `CCOC(=O)c1cnn2c(SC)ncnc12` the activity change was 9.2% (inactive).
`COc1cc2[nH]c(=O)n(Cc3ccc(C(=O)NC4CCN(Cc5ccccc5)CC4)cc3)c(=O)c2cc1OC` was tested, and the activity change was -9.69% (inactive).
`O=C(c1ccccc1)c1cc(-c2ccccn2)c(N2CCOCC2)s1` was tested, and the activity change was -186% (active).
With `CCCC[C@@H]1CN=C(N)N1CCc1cccc(F)c1` the activity change was -2.35% (inactive).
With `COc1ccc(C(=O)NC2CC2)cc1OC1CCN(Cc2ccc(SC)cc2)CC1` the activity change was -117% (active).
With `O=C(CCN1CCN(C/C=C/c2ccccc2)CC1)Nc1cccc(F)c1` the activity change was -92.1% (active).
With `O=C(CCN1C(=O)c2ccccc2C1=O)Nc1cccc(F)c1` the activity change was 5.88% (inactive).
`CCOc1ccc(C2c3[nH]c4ccccc4c3CCN2Cc2cccn2-c2ncccn2)cc1` (stereo not drawn) was tested, and the activity change was -74.4% (active).
`COc1ccc(CC(NC(C)=O)C(=O)NC2CCN(C(=O)Nc3ccc(C#N)cc3)CC2)cc1OC` (stereo not drawn) was tested, and the activity change was 6.09% (inactive).
`CC(NC(=O)c1ccco1)C(=O)Nc1nc(-c2ccccn2)cs1` (stereo not drawn) was tested, and the activity change was -212% (active).
In the case of `CCc1ccc(NC(=O)CN2CCC(C(=O)c3ccc(OC)cc3)CC2)cc1`, the activity change is reported as 1.48% (inactive).
`O=C(OCC(=O)N1CCCCCC1)c1cccc(Cl)c1Cl` was tested, and the activity change was 0.263% (inactive).
In the case of `Cc1ccc(NC(=O)CSc2nnc(-c3cnccn3)n2Cc2ccco2)cc1C`, the activity change is reported as 8.19% (inactive).
In the case of `Cc1ccc(S(=O)(=O)NN=C2CC(C)(C)CC(=O)C2(C)C)cc1`, the activity change is reported as -3.73% (inactive).
In the case of `COc1ccc(NC(=O)CCCOc2ccc(C(C)=O)cc2)cc1S(=O)(=O)N1CCCCC1`, the activity change is reported as -1.81% (inactive).
For `Cc1ccccc1Nc1nc(N)nc(CN2CCN(c3ccccn3)CC2)n1`, the activity change was 15.1% (inactive).
`CCOCCCN(C)C1CCN(C(=O)c2oc3ccccc3c2NC(=O)Cc2cccc([N+](=O)[O-])c2)CC1` was tested, and the activity change was -97.4% (active).
For `COc1ccc(S(=O)(=O)N2CCN(CC(=O)N3CCNC3=O)CC2)cc1OC`, the activity change was -3.77% (inactive).
For `COCC(=O)Nc1c(C(=O)N2CCCC2)oc2ccccc12`, the activity change was -3.28% (inactive).
In the case of `Cc1ccc(S(=O)(=O)NCCN2CCOCC2)cc1C`, the activity change is reported as -76.1% (active).
`CCN(CC)C(=O)C1=C(C)N(Cc2ccc(F)cc2)C(=O)C(CC(=O)NCc2cccc3ccccc23)C1` (stereo not drawn) was tested, and the activity change was 6.51% (inactive).
For `CCC(Oc1ccccc1)C(=O)OCC(=O)Nc1c(C)nn(-c2ccccc2)c1C` (stereo not drawn), the activity change was 0.17% (inactive).
With `CN(C)/C=C(/C(=O)c1ccccc1)S(=O)(=O)c1ccc(Cl)cc1` the activity change was -7.44% (inactive).
With `CCN1CCCC1Cn1cnc2c([nH]c3cc(OC)ccc32)c1=O` (stereo not drawn) the activity change was 0.665% (inactive).
In the case of `COc1ccc(-c2ccc(CN3C(C(C)C)C(=O)N(Cc4cn(CC5CCCCC5)nn4)CCS3(=O)=O)cc2)cn1` (stereo not drawn), the activity change is reported as 6.66% (inactive).
`CCOC(=O)C(C(=O)c1ccccc1)C(c1ccccc1)c1nccc2ccccc12` (stereo not drawn) was tested, and the activity change was 3.11% (inactive).
With `COc1ccc(C(=O)NCCn2nc(C)cc2C)cc1OC1CCN(C(C)=O)CC1` the activity change was 3.09% (inactive).
In the case of `COc1cccc(CC2(CO)CCCN(Cc3nc(-c4cccs4)oc3C)C2)c1` (stereo not drawn), the activity change is reported as -11.7% (inactive).
For `COc1ccc(C(=O)NC2CC2)cc1OC1CCN(C/C=C/c2ccccc2)CC1`, the activity change was -83.5% (active).
In the case of `Cn1c(CNC(=O)c2ccccc2F)nnc1SCc1ccc(F)cc1`, the activity change is reported as 6.63% (inactive).
`CC(C)NC(=O)Nc1ccc2c(c1)C(=O)N([C@H](C)CO)C[C@H](C)[C@@H](CN(C)Cc1ccc(C(F)(F)F)cc1)OCCCC[C@@H](C)O2` was tested, and the activity change was -10.8% (inactive).
`COC(=O)c1ccc(OC(=O)c2cnccn2)cc1` was tested, and the activity change was -0.0992% (inactive).
With `c1ccc2c(c1)nnn2-c1ccncc1` the activity change was -10.2% (inactive).
With `CCOCCCN(C)C1CCN(C(=O)c2oc3ccccc3c2NC(=O)COc2cccc(C)c2)CC1` the activity change was -82.2% (active).
For `CCC(C)NC(=O)c1ccc(N2CCC3(CC2)OCCO3)c([N+](=O)[O-])c1` (stereo not drawn), the activity change was -3.92% (inactive).
In the case of `CN(C(=O)c1cccc(NC(=O)Cc2cccc([N+](=O)[O-])c2)c1)C1CCCCC1`, the activity change is reported as -17.3% (inactive).
For `C=CCNC(=O)c1sc(SC)cc1-c1ccc(Cl)cc1`, the activity change was -187% (active).
In the case of `O=C(CCN1CCN(C/C=C/c2ccccc2)CC1)Nc1ccccc1Cl`, the activity change is reported as -76.7% (active).
For `Cc1ccc(C(=O)N/C(=C/c2ccc(-c3cccc([N+](=O)[O-])c3)o2)C(=O)NCCCN(C)C)cc1`, the activity change was -0.553% (inactive).
`COC(=O)C[C@H]1C[C@@H]2c3cc(NC(=O)Nc4ccccc4)ccc3O[C@@H]2[C@@H](CO)O1` was tested, and the activity change was -0.954% (inactive).
For `Cc1nn(C)c(Cl)c1CN1CCC(n2nccc2NC(=O)C2CCCC2)CC1`, the activity change was 26.5% (inactive).
In the case of `COc1ccc2oc(C(=O)NCc3ccco3)c(C)c2c1`, the activity change is reported as 26.9% (inactive).
With `O=C(CN1CCN(CC(=O)Nc2ccc3c(c2)OCO3)CC1)Nc1ccc(F)cc1` the activity change was -129% (active).
In the case of `CCN(CC)CCN(C(=O)c1ccc2c(c1)CCCC2)c1nc2c(OC)cccc2s1`, the activity change is reported as -10.1% (inactive).
For `COc1cc(-c2nnc(NC(=O)CS(=O)(=O)c3ccc(Cl)cc3)o2)cc(OC)c1OC`, the activity change was -3.22% (inactive).
For `CC1CN(C(=O)CCC(=O)NCc2cccnc2)c2ccccc2O1` (stereo not drawn), the activity change was -2.13% (inactive).
`CCOc1ccccc1NC(=S)N1CCN(c2cccc(C)c2C)CC1` was tested, and the activity change was -2.86% (inactive).
With `CC1CN(C(=O)CCC(=O)NCCCN2CCC(Cc3ccccc3)CC2)c2cc(Cl)ccc2O1` (stereo not drawn) the activity change was -88.2% (active).
In the case of `C/C(COc1ccccc1)=N\NC(=O)c1nnn(-c2nonc2N)c1-c1ccc(C)cc1`, the activity change is reported as 4.6% (inactive).
In the case of `CC1(C)Cc2cccc(OCC(=O)Nc3nccs3)c2O1`, the activity change is reported as -0.616% (inactive).
`O=C(COC(=O)CSc1ccccc1)Nc1ccc(F)cc1F` was tested, and the activity change was -4.38% (inactive).
`OC(COc1ccc(CN2CCSCC2)cc1)CN1CCCCC1` (stereo not drawn) was tested, and the activity change was -2.59% (inactive).
For `Cc1cc(C)cc(C(=O)NCC(=O)OCC(=O)N2CCCCC2)c1`, the activity change was -9.23% (inactive).
`O=C(NCCN1CCOCC1)c1ccc2c(c1)N(Cc1cccc(Cl)c1)C(=O)c1ccccc1S2(=O)=O` was tested, and the activity change was 2.54% (inactive).
For `Cc1cc(OCC(=O)Nc2nccs2)c2c(C)c(C)c(=O)oc2c1`, the activity change was -4.04% (inactive).
With `Cc1ccc(C(=O)C(C)OC(=O)Cc2n[nH]c(=O)c3ccccc23)cc1C` (stereo not drawn) the activity change was 5.46% (inactive).
`CC(C)N=C1CCCC1C(=S)SSC(=S)C1CCCC1=NC(C)C` (stereo not drawn) was tested, and the activity change was -26.8% (inactive).
`Cc1nc2ccccc2n1CC(O)c1ccccc1` (stereo not drawn) was tested, and the activity change was -1.47% (inactive).
With `Cc1cc(C)c2cc(C#N)c(N3CCNCC3)nc2c1` the activity change was 31.7% (inactive).
In the case of `O=C(/C=C/c1ccc(Cl)cc1)N1CCN(c2ccccc2[N+](=O)[O-])CC1`, the activity change is reported as -71.4% (active).
For `O=c1[nH]nc(Cc2ccccn2)c2ccccc12`, the activity change was -160% (active).
